# Assay results reported in the supplement of paper PMC9023506.
# Counter-ions that a name gives are not always drawn.
# Legend:
# Details in all cases: 10 µM; exposure time: 3 h pre-incubation + 3 h imaging
# [1] = tested on: Danio rerio larvae (5 dpf); test: excitability to 1-s acoustic pulses, difference vs DMSO (percentage points (treated minus DMSO)); higher = more of the behaviour than the DMSO vehicle control
# Outline: (§1)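 5-dpf wild-type zebrafish larvae in 96-well ProxiPlates were exposed to library drugs at 10 µM (diluted 1000× from DMSO stocks into egg water). There were 48 larvae per drug, exposed 3 h before and 3 h during imaging at 28.5 °C. Images taken every 6 s covered a 3-h program of rest, moving coloured lines and acoustic pulses, and an ImageJ macro scored movement and upper-half location. Each behaviour score is the treated-group mean minus the DMSO vehicle mean, in percentage points.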
# [2] = tested on: Danio rerio larvae (5 dpf); test: activity during first hour (no stimuli), difference vs DMSO (percentage points (treated minus DMSO)); higher = more of the behaviour than the DMSO vehicle control
# Outline: as §1
# [3] = tested on: Danio rerio larvae (5 dpf); test: optomotor response to green moving lines, difference vs DMSO (percentage points (treated minus DMSO)); higher = more of the behaviour than the DMSO vehicle control
# Outline: as §1
# [4] = tested on: Danio rerio larvae (5 dpf); test: optomotor response to red moving lines, difference vs DMSO (percentage points (treated minus DMSO)); higher = more of the behaviour than the DMSO vehicle control
# Outline: as §1
# [5] = tested on: Danio rerio larvae (5 dpf); test: startle response to 20-s acoustic pulses, difference vs DMSO (percentage points (treated minus DMSO)); higher = more of the behaviour than the DMSO vehicle control
# Outline: as §1
# [6] = tested on: Danio rerio larvae (5 dpf); test: activity during period 15 (no stimuli), difference vs DMSO (percentage points (treated minus DMSO)); higher = more of the behaviour than the DMSO vehicle control
# Outline: as §1
# [7] = tested on: Danio rerio larvae (5 dpf); test: optomotor response to fast red moving lines, difference vs DMSO (percentage points (treated minus DMSO)); higher = more of the behaviour than the DMSO vehicle control
# Outline: as §1
# [8] = tested on: Danio rerio larvae (5 dpf); test: optomotor response to blue moving lines, difference vs DMSO (percentage points (treated minus DMSO)); higher = more of the behaviour than the DMSO vehicle control
# Outline: as §1
# [9] = tested on: Danio rerio larvae (5 dpf); test: habituation to 1-s acoustic pulses, difference vs DMSO (percentage points (treated minus DMSO)); higher = more of the behaviour than the DMSO vehicle control
# Outline: as §1
smiles,measurement,setting,value
CN(C)CCc1c[nH]c2ccc(C[C@H]3COC(=O)N3)cc12 [Zolmitriptan],excitability to 1-s acoustic pulses,[1],3.25
same,activity during first hour,[2],7.82
same,optomotor response to green moving lines,[3],6.88
Cc1c(-c2ccc(O)cc2)n(Cc2ccc(OCCN3CCCCCC3)cc2)c2ccc(O)cc12 [Bazedoxifene acetate],optomotor response to red moving lines,[4],9.09
same,activity during first hour,[2],-12.7
same,optomotor response to green moving lines,[3],-2.2
same,startle response to 20-s acoustic pulses,[5],-4.17
N[C@@H]1[C@H]2CN(c3nc4c(cc3F)c(=O)c(C(=O)O)cn4-c3ccc(F)cc3F)C[C@@H]12 [Trovafloxacin mesylate],optomotor response to red moving lines,[4],4.89
same,activity during period 15,[6],2.91
same,activity during first hour,[2],5.81
same,optomotor response,[7],-4.84
CC(=O)Nc1ccc(O)cc1 [Acetaminophen],activity during period 15,[6],8.08
same,activity during first hour,[2],5.63
same,optomotor response to blue moving lines,[8],5.11
same,startle response to 20-s acoustic pulses,[5],-1.63
CNC(=O)c1cc(Oc2ccc(NC(=O)Nc3ccc(Cl)c(C(F)(F)F)c3)cc2)ccn1 [Sorafenib],habituation to 1-s acoustic pulses,[9],-8.29
same,optomotor response to red moving lines,[4],-10.7
same,activity during first hour,[2],3.08
same,optomotor response to green moving lines,[3],-2.72
CCCc1nc(C(C)(C)O)c(C(=O)O)n1Cc1ccc(-c2ccccc2-c2nnn[nH]2)cc1 [Olmesartan],optomotor response to red moving lines,[4],-10.3
same,activity during first hour,[2],12.1
same,optomotor response to blue moving lines,[8],3.07
same,optomotor response to green moving lines,[3],-2.59
same,startle response to 20-s acoustic pulses,[5],7.62
OCCN(CCO)c1nc(N2CCCCC2)c2nc(N(CCO)CCO)nc(N3CCCCC3)c2n1 [Dipyridamole],activity during first hour,[2],-0.789
same,optomotor response to blue moving lines,[8],-5.39
N#C[C@@H]1C[C@@H]2C[C@@H]2N1C(=O)[C@@H](N)C12CC3CC(CC(O)(C3)C1)C2 [Saxagliptin hydrochloride],excitability to 1-s acoustic pulses,[1],2.82
same,activity during first hour,[2],1.74
same,startle response to 20-s acoustic pulses,[5],4.85
same,optomotor response,[7],-7.58
COc1cc(N)c(Cl)cc1C(=O)NC1CCN(CCCOc2ccc(F)cc2)CC1OC (centres undefined) [Cisapride],habituation to 1-s acoustic pulses,[9],6.52
same,excitability to 1-s acoustic pulses,[1],16.4
same,activity during first hour,[2],1.47
same,startle response to 20-s acoustic pulses,[5],-0.377
